In all, about 2,100 compounds went through this assay and about 210 (10%) were called active. About 53% were inconclusive and are not listed. Calls come from the whole dose curve; as a rule, active = well fitted inhibition curve with a large enough effect; inconclusive = small, poorly fitted or top-dose-only effect, or effect the other way; inactive = no such curve, though single readings can be large or run the other way. The list shows a part of the results. A call without a number means that no potency is given here.
Potency is the fitted concentration of half-maximal effect.

A short description of this assay: IN Cell qHTS Assay for Inhibitors of the mTORC1 Signaling Pathway in MEF (Tsc2-/-, p53-/-) Cells: Sytravon. Note: nearly all actives have a fitted effect of over 60% in size. Conditions: phospho-rpS6 immunofluorescence, 24 h; series mostly up to 38.3 µM. From the text:
NIH Molecular Libraries Probe Production Centers Network [MLPCN] NIH Chemical Genomics Center [NCGC] MLPCN Grant: NS059428-01 Assay Submitter (PI): Blenis, John; Hoffman, Greg; Harvard University NCGC Assay Overview: Thee mammalian target of rapamycin (mTOR) is an intracellular serine/threonine kinase Aberrant regulation of mTOR signaling plays a causative role in a number of human diseases, including cancer, benign tumors such as lymphangioleiomyomatosis (LAM) and Tuberous Sclerosis Complex (TSC), and metabolic diseases such as diabetes and obesity. This project aims to identify inhibitors of ribosomal protein S6 (rpS6) phosphorylation. The phosphorylation of rpS6 is a key event downstream of mTOR activation. The assay uses a phospho-specific antibody of phospho-rpS6 to detect inhibitors of mTOR activation. Mutations in the Tsc1 and Tsc2 genes are the underlying genetic lesions responsible for TSC, causing constitutive activation of the mTORC1 pathway and leading to profound effects on cell metabolism. Aberrant metabolism in cancer has recently received significant attention as a target to develop therapeutic agents in the treatment of cancer1. As Tsc2-/- cells have lost the ability to respond to energy and growth factor deprivation, these cells are unable to properly down regulate cellular biosynthetic processes in response to metabolic stress, and are thus extremely sensitive to glucose deprivation-induced death.2 A central goal of this project is to explore the unique cell survival and metabolic properties of cells with Tsc1 or Tsc2 by screening for compounds that selectively target the Tsc2-/- MEFs by screening both Tsc2-/- and WT MEF cell lines. We hope to better understand these aspects of TSC physiology in order to exploit them for therapeutic benefit.
NCGC IN Cell Assay Protocol: For quantitative high throughput analysis of mTORC1 signaling, we developed a cell-based assay for immuno-fluorescence based detection of rpS6 phosphorylation on the Acumen Explorer that will be used a platform for the primary small molecule screen. Mouse embryonic fibroblasts (MEFs) are cultured in 1536-well plates using DMEM + 10% FBS. Twenty-four hrs after plating, test compounds (solubilized in DMSO) are delivered and incubated with the cells for 24 hrs at 37 degree Celsius. Following the incubation, media with compound is aspirated and the cells are fixed in 4% paraformaldehyde (PFA) containing PBS + 0.2% TX-100. Next, PFA is aspirated, cells are washed two times with PBS plus 0.2% TX-100 and the cells are blocked for 1 hr at room temperature (blocking buffer: LiCOR Blocking Buffer plus 0.2% TX-100). This is followed by aspiration and staining with Alexa-488 conjugated-phospho-rpS6 Ser235/236 antibody for 2 hours at room temperature (Cell Signaling Technology # 4803, 1:50 dilution in blocking buffer). Cells are washed two times with PBS plus 0.2% TX-100, and stained with 10 uM propidium iodide (PI) for 20-25 minutes for cell number measurement (1:500 dilution of Hoescht staining is also added for IN Cell imaging). Active wells which are selected (based on Acumen results) are imaged on the IN Cell 1000 (GE Healthcare) using the D360/40X and HQ480/40X excitation filters for the Hoechst and Alexa-488 cytoplasmic stains, respectively. The fluorescence emission filters used were HQ460/40M and HQ535/50M for the Hoechst and Alexa-488 cytoplasmic stains, respectively. The normalized phospho-S6 staining is calculated as the ratio of […] for the single concentration rapamycin control (7.5 nM) and DMSO columns. […] Inhibition of the pathway is defined based on the normalized phospho-S6 intensity in rapamycin treated cells. Each treatment is reported as the % positive cells in the well, where thresholds are defined by selecting wells with the highest and lowest signal and differentiating between the % non-active and % active populations. […]
For the compound `O=c1oc2ccccc2cc1-c1cn2cc(Cc3ccc(F)cc3)sc2n1`, the Potency is 1.65 µM (active).

With `CCc1ccc(-n2nc(C)c3c2NC(=O)CSC3c2ccc(OC)cc2OC)cc1` (centres undefined), the Potency result was “inactive”.

Turning to `CCOc1ccc(NC(=O)c2cccn(Cc3cccc(Cl)c3)c2=O)cc1`, the Potency entry is “inactive”.

In the case of `O=C(Nc1ccccc1)N(Cc1ccc2c(c1)OCO2)C1CCN(Cc2ccccc2)CC1`, the Potency entry was “inactive”.

Regarding `COc1ccc2nc(NC(=O)c3nc(S(=O)(=O)Cc4cccc(C)c4)ncc3Cl)sc2c1`, the Potency was 16.5 µM (active).

As for `Nc1c(C(=O)Nc2cccc(Br)c2)sc2nc3c(cc12)N1CCC3CC1`, the Potency result was “inactive”.

In the case of `CCOc1ccc(NC(=O)c2cc3c(C)nn(-c4ccccc4)c3s2)cc1`, the Potency was 14.7 µM (active).

For the compound `Cc1ccc(-n2c(/C=C/c3ccc(Br)s3)nc3ccccc3c2=O)cc1C`, the Potency result was “inactive”.

With `Cc1cccc(CN2CC=C(c3noc(CCC(=O)Nc4ccc(C)c(F)c4)n3)CC2)c1`, the Potency entry was “inactive”.

The values are drawn from PubChem BioAssay AID504465 (National Center for Advancing Translational Sciences (NCATS), 2011).
